Reference: PubChem BioAssay AID720511 (Broad Institute, 2013)
Among all 350,000 compounds or so, about 1,300 (0.37%) were called active. Many of the other results were omitted from the sample, so actives are more common in it than they were. Unmarked numbers belong to inactive results.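 How the source made its calls: active means mean added fluorescence quench of at least 8% versus neutral control, with both replicates also reaching 8%; inconclusive means only one of the mean or replicate conditions met; inactive means mean below 8% and not both replicates reaching 8%.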

Assay: F508del CFTR correction, initial screen, CFBE line, single point (AID 720511);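 further: cells transiently co-express mutant CFTR-F508del with the halide-sensitive YFP; corrector assay measuring rescue of mutant channel to the surface after 24 h compound exposure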
Conditions: CFBE cells, YFP halide quenching, at 7.58 µM, hits give high values, % fluorescence drop versus neutral controls, stimulated with forskolin plus potentiator P3

| SMILES | activity (quench increase) |
| --- | --- |
| COc1cc(OC)c2c(-c3cccc(-c4cccc(N)c4)c3)cc(=O)oc2c1 | 8.2% (active) |
| COc1ccc2c3c(n(C)c2c1)[C@@H](CO)N(Cc1ccncc1)CC31CN(C(=O)Nc2cccc(F)c2)C1 | -1.9% |
| O=C1c2cccc3c([N+](=O)[O-])ccc(c23)C(=O)N1CC1CCCO1 (centres undefined) | 0.491% |
| COc1cccc(-c2ccc3c(c2)O[C@@H](CN(C)Cc2ccncc2)[C@H](C)CN([C@H](C)CO)S3(=O)=O)c1 | 3.64% |
| O=C(NCC[C@H]1CC[C@H](NC(=O)C2CC2)[C@@H](CO)O1)c1ccc(F)cc1 | 1.43% |
| Oc1ccc2ccccc2c1N=Nc1nccs1 | 13.5% (active) |
| C[C@H](NC(=O)C[C@@H]1C[C@@H]2c3cc(NS(=O)(=O)c4ccc(F)cc4)ccc3O[C@@H]2[C@@H](CO)O1)c1ccccc1 | 0.793% |
| Cc1cccc(C(=O)OCC(=O)NCC(C)C)c1O | 0.752% |
| CCN(CC)c1ccc(/C=N/NC(=O)c2cnccn2)c(O)c1 | 19.1% (active) |
| N#C[C@@H]1[C@@H](c2ccccc2)[C@H](CO)N1C(=O)c1cc(Cl)cc(Cl)c1 | -2.95% |
| C[C@H](CO)N1C[C@H](C)[C@@H](CN(C)S(=O)(=O)c2ccccc2)Oc2ncc(-c3ccncc3)cc2C1=O | 0.7% |
| COc1ccc(NC(=O)C2(C)Cc3c(-c4cccc(NC(C)=O)c4)ccnc3O2)cc1 (centres undefined) | 9.41% (active) |
| CCC(=O)N1C[C@@H](C)[C@@H](OC)CN(C)C(=O)c2ccc(NC(=O)Nc3ccccc3)cc2OC[C@H]1C | -0.0305% |
| COc1cccc(-c2cnc3c(NC(C)=O)cc(-c4cccc(NC(C)=O)c4)cn23)c1 | -0.356% |
| Oc1ccc(/C=N/Nc2nc(-c3ccccc3F)nc3ccccc23)c(O)c1 | 12.3% (active) |
| CN1C(=O)c2cc(NC(=O)Nc3ccccc3Cl)ccc2OC[C@H]2O[C@@H](CC(=O)O)CC[C@H]21 | 2.42% |
| COc1ccc2[nH]c3c(C)c4cc[n+](C)cc4c(C)c3c2c1 | 12.8% (active) |
| C/C=C/c1ccc([C@H]2[C@@H](CNC(C)C)N(c3nc(CC)cs3)[C@H]2CO)cc1 | 2.62% |
| CCCNC(=O)[C@@H]1[C@@H](CO)[C@@H]2Cn3c(cccc3=O)[C@H]1N2C(=O)Nc1cc(F)ccc1F | -0.221% |
| CN1C(=O)c2cc(NC(=O)c3ccccc3)ccc2OC[C@@H]2O[C@H](CC(=O)NCC3CC3)CC[C@@H]21 | -1.16% |
| Cc1c(C(=O)NC(C)C2CC3CCC2C3)cccc1[N+](=O)[O-] (centres undefined) | -0.675% |
| CCOc1ccc(NC(=O)c2ccc(NC(=O)CN3C(=O)C(=O)N(CC(C)C)C3=O)cc2)cc1 | 9.37% (active) |
| CC(C)CC#Cc1cnc2c(c1)C(=O)N([C@@H](C)CO)C[C@H](C)[C@@H](CN(C)S(=O)(=O)c1cn(C)cn1)O2 | 3.77% |
| CCS(=O)(=O)N1CC(=O)N2[C@H](CO)[C@@H](c3ccc(C#Cc4cccc(F)c4)cc3)[C@@H]2C1 | 7.13% |
| C[C@@H]1CN([C@H](C)CO)C(=O)Cc2cc(NC(=O)Nc3ccccc3)ccc2O[C@H]1CN(C)Cc1ccc(Cl)c(Cl)c1 | -0.242% |

| SMILES | activity (quench increase) |
| --- | --- |
| CCOC(=O)c1c(NC(=O)C2CC=CCC2C(=O)O)sc(C)c1CC (centres undefined) | 0.585% |
| O=C(CN1CCOCC1)Nc1cccc([N+](=O)[O-])c1 | -2.49% |
| CO[C@@H]1CN(C)C(=O)c2ccc(NS(=O)(=O)c3cccc(Cl)c3)cc2OC[C@H](C)NC[C@H]1C | -1.91% |
| COC(=O)COc1cccc2c(=O)n(CC(=O)NCCc3ccc(OC)c(OC)c3)ccc12 | -1.22% |
| Cc1ccc(S(=O)(=O)Nc2cccc3c2O[C@@H](CN(C)S(=O)(=O)c2ccc(C)cc2)[C@H](C)CN([C@@H](C)CO)C3=O)cc1 | -1.75% |
| C[C@H]1CN([C@@H](C)CO)C(=O)Cc2cc(NS(=O)(=O)c3cn(C)cn3)ccc2O[C@H]1CN(C)C(=O)Nc1ccc(F)cc1 | 2.2% |
| Cc1c(CCC(=O)O)c(=O)oc2cc(OCc3ccc(Br)cc3)ccc12 | 0.947% |
| C[C@@H]1CN([C@@H](C)CO)S(=O)(=O)c2ccc(C#Cc3ccccc3)cc2O[C@@H]1CN(C)C(=O)Nc1ccccc1 | 3.03% |
| COCC(=O)Nc1ccc2c(c1)OC[C@@H](C)N(CCc1ccccc1)C[C@H](C)[C@@H](OC)CN(C)C2=O | -4.64% |
| COc1ccc(C(C)(O)c2nc(-c3ccc(C)c(C)c3)cs2)cc1 (centres undefined) | 0.543% |
| COc1cc(C(=O)NCc2cc3cc(Cl)ccc3n2C)cc(OC)c1OC | 2.35% |
| COc1ccccc1-c1cc(NC(C)=O)c2ncc(-c3ccc(F)cc3)n2c1 | 3.05% |
| COc1ccc(NC(=O)N(C)C[C@H]2Oc3cc(C#CCN(C)C)ccc3S(=O)(=O)N([C@@H](C)CO)C[C@@H]2C)cc1 | -0.575% |
| C[C@@H]1CN([C@@H](C)CO)S(=O)(=O)c2ccc(-c3ccc(F)cc3)cc2O[C@@H]1CN(C)CC1CC1 | 2.11% |
| C[C@H](CO)N1C[C@H](C)[C@@H](CN(C)Cc2ccc(Cl)c(Cl)c2)Oc2ccc(NC(=O)Nc3ccc(C(F)(F)F)cc3)cc2CC1=O | 12.6% (active) |
| C[C@@H]1CCCCO[C@@H](CN(C)CC2CC2)[C@@H](C)CN([C@H](C)CO)C(=O)c2cc(NC(=O)Nc3cccc4ccccc34)ccc2O1 | -0.347% |
| CCCn1nc(C(=O)Nc2ccc3nc(C)sc3c2)c2ccccc2c1=O | -0.539% |
| Clc1ccc(Nc2ccc3ccccc3n2)cc1 | 9.55% (active) |
| C[C@@H]1CN([C@@H](C)CO)S(=O)(=O)c2ccc(C#Cc3ccc(F)cc3)cc2O[C@H]1CN(C)C(=O)c1ccccn1 | 9.03% (active) |
| COc1ccccc1-n1c(CNC(=O)c2ccccc2)nnc1SCC(=O)Nc1nnc(C)s1 | 2.1% |
| COc1ccc(NC(=O)N(C)C[C@H]2OCCCC[C@H](C)Oc3ccc(NC(=O)NC4CCCCC4)cc3C(=O)N([C@@H](C)CO)C[C@@H]2C)cc1 | -0.706% |
| Cc1noc(C)c1NC(=O)N(C)C[C@H]1OCCCC[C@@H](C)Oc2ccc(NC(=O)NC(C)C)cc2C(=O)N([C@H](C)CO)C[C@@H]1C | 1.72% |
| C[C@@H]1CN([C@H](C)CO)C(=O)c2cc(NS(=O)(=O)c3ccc(Cl)cc3)ccc2O[C@@H]1CN(C)CC1CCCCC1 | -0.515% |
| Cc1cccc(N(C)C(=O)c2cc3c(=O)[nH]c4ccc(C)cc4c3s2)c1 | 15.5% (active) |
| CCOc1ccc(NC(=O)CCNC(=O)c2ccc(Br)cc2)cc1 | -1.36% |

| SMILES | activity (quench increase) |
| --- | --- |
| CCC1CCC2(CC1)NC(=O)N(CC(=O)Nc1ccc(OC)cc1)C2=O (centres undefined) | 4.71% |
| CCCN(C)C[C@@H]1Oc2ncc(-c3ccccc3F)cc2C(=O)N([C@@H](C)CO)C[C@@H]1C | -1.56% |
| COc1ccc2c(C)c(CCC(=O)NC3CC3)c(=O)oc2c1C | 2.05% |
| Cc1ccc(S(=O)(=O)Nc2ccc3c(c2)C(=O)N([C@H](C)CO)C[C@@H](C)[C@H](CN(C)C(=O)Nc2ccc(C(F)(F)F)cc2)OCCCC[C@H](C)O3)cc1 | -0.228% |
| COCC#Cc1ccc([C@@H]2[C@@H](CO)N3CCCCN(C(=O)NC4CCCC4)C[C@H]23)cc1 | -0.841% |
| CCc1cc(-c2nnn(CCC3COCCO3)c2CC)ccc1-c1cn(Cc2ccc3ccccc3c2)nn1 (centres undefined) | 8.99% (active) |
| CC[N+]1(CC)CC2=Cc3ccccc3CC2C1 (centres undefined) | 13.8% (active) |
| C[C@@H]1CCCCO[C@@H](CN(C)S(=O)(=O)c2ccccc2)[C@H](C)CN([C@H](C)CO)C(=O)c2cc(NC(=O)Nc3ccc4c(c3)OCO4)ccc2O1 | 0.334% |
| CCOC(=O)C1CSCCS(=O)(=O)N1Cc1ccc(Cl)cc1 (centres undefined) | -1.25% |
| C[C@H](CO)N1C[C@H](C)[C@@H](CN(C)C(=O)NC2CCCCC2)Oc2c(NC(=O)Nc3ccc(F)cc3)cccc2C1=O | 3.54% |
| COc1cc(C#Cc2ccc3cc(CCCO)oc(=O)c3c2)cc(OC)c1 | 9.06% (active) |
| CC(=O)Nc1ccc2nc(NC(=O)CS(=O)(=O)c3ccc(F)cc3)sc2c1 | 0.717% |
| C[C@H](CO)N1C[C@H](C)[C@H](CN(C)C(=O)c2cccnc2)Oc2ncc(C3=CCCC3)cc2C1=O | -0.608% |
| COc1ccc2c3c([nH]c2c1)[C@H](CO)N(C(=O)c1ccccc1)CC31CN(C(=O)Nc2cccc(F)c2)C1 | 0.989% |
| CCCNC(=O)N1CC2(CN(C(=O)c3cnccn3)C2)c2c([nH]c3cc(OC)ccc23)[C@@H]1CO | -0.147% |
| O=C(NCCC1CCCCN1S(=O)(=O)c1ccc(F)cc1)C(=O)NC1CC1 (centres undefined) | 3.1% |
| Cc1ccccc1-c1ccc([C@H]2[C@H]3CN(S(=O)(=O)c4ccc(F)cc4)CCCCN3[C@H]2CO)cc1 | -0.288% |
| O=C1CN(S(=O)(=O)Cc2ccccc2)C[C@@H]2[C@@H](c3ccc(C#Cc4ccccc4)cc3)[C@@H](CO)N12 | 7.93% |
| CCCNC(=O)[C@@H]1[C@@H](CO)[C@@H]2Cn3c(ccc(/C=C/c4ccccc4)c3=O)[C@H]1N2CCC | 3.14% |
| CC(C)CC#Cc1ccc2c(c1)O[C@@H](CN(C)C(=O)c1ccccn1)[C@@H](C)CN([C@H](C)CO)S2(=O)=O | 0.306% |
| Cc1cc2oc(=O)cc(-c3ccccc3)c2c(C)c1-c1ccc(OC(F)(F)F)cc1 | 1.07% |
| COCCCNc1ccn2nc(-c3ccc(CC(C)C)cc3)cc2n1 | 2.65% |
| COc1ccc(/C=C2/CCCc3ccccc3C2=O)cc1 | 14.3% (active) |
| C[C@@H]1CN([C@@H](C)CO)S(=O)(=O)c2ccc(C#CCN(C)C)cc2O[C@@H]1CN(C)C(=O)CC1CC1 | 0.474% |
